In PubChem BioAssay (NCI):
The panel holds about 83,000 compounds, 20% with a hit somewhere; the sample as a whole holds those more often.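 The test compound was applied at a single concentration to cells in 96-well plates for 48 hours, and percent growth was recorded.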 Unmarked numbers belong to inactive results. Activity calls are given as the source filed them. Rule for the calls: active = growth percent below 10; inactive = the rest.

How the values were obtained:
Assay in all cases: NCI-60 one-dose screen, 48 h (100 = growth as untreated, 0 = no growth, -100 = all killed)
Settings in all cases: 10 µM unless noted
[1] = system: DU-145 prostate
[2] = system: K-562 leukemia
[3] = system: MALME-3M melanoma
[4] = system: MDA-MB-231 breast
[5] = system: RXF 393 renal
[6] = system: SF-268 CNS
[7] = system: SF-295 CNS
[8] = system: SF-539 CNS
[9] = system: UACC-257 melanoma
[10] = system: M14 melanoma

O=C1CCc2c(sc3[nH]c(=S)n(-c4cc(C(F)(F)F)cc(C(F)(F)F)c4)c(=O)c23)C1
growth [1]: 25.2% | growth [2]: 22.5% | growth [3]: -16.7% (active) | growth [4]: -42.5% (active) | growth [5]: -3.65% (active) | growth [6]: 19.3% | growth [7]: -21.8% (active) | growth [8]: -51.1% (active) | growth [9]: -25.4% (active) | growth [10]: 23.6%

COc1cc(/C=C/C(=O)c2ccc(-n3cc(CN4CCN(c5cc6c(cc5F)c(=O)c(C(=O)O)cn6C5CC5)CC4)nn3)cc2)cc(OC)c1OC
growth [1]: 92.3% | growth [2]: 60.7% | growth [3]: 87.7% | growth [4]: 66.4% | growth [5]: 55.7% | growth [6]: 77.2% | growth [7]: 81.9% | growth [8]: 82.5% | growth [9]: 90.1% | growth [10]: 88.1%

CC(=O)O[C@H]1CC[C@@]2(C)C(=CC[C@@H]3[C@@H]2CC[C@]2(C)C(Cl)=C(c4nc5ccc(Cl)cn5c4NC(C)(C)C)C[C@@H]32)C1
growth [1]: 95.8% | growth [2]: 85.4% | growth [3]: 66.7% | growth [4]: 87.5% | growth [5]: 90.1% | growth [6]: 101% | growth [7]: 93.2% | growth [8]: 97.6% | growth [9]: 98.9% | growth [10]: 93.1%

CC(C)(C)n1cc(-c2ccnc(NCCNS(=O)(=O)c3cccc4ccccc34)c2)c(-c2cccc(O)c2)n1
growth [1]: 83.3% | growth [2]: 15.4% | growth [3]: 75.7% | growth [4]: 81.9% | growth [5]: 73.3% | growth [6]: 81.4% | growth [7]: 92.5% | growth [8]: 77.1% | growth [9]: 81.1% | growth [10]: 66.5%

O=C(Nc1ncc(Cc2cc(C(F)(F)F)ccc2Cl)s1)C(=S)N1CCOCC1
growth [1]: 100% | growth [2]: 82.2% | growth [3]: 92.7% | growth [4]: 87.4% | growth [5]: 92.6% | growth [6]: 88.7% | growth [7]: 88.8% | growth [8]: 101% | growth [9]: 95% | growth [10]: 86.7%

O=[N+]([O-])c1ccc(Oc2cccc3c(Oc4ccc([N+](=O)[O-])cc4[N+](=O)[O-])cccc23)c([N+](=O)[O-])c1
growth [1]: 107% | growth [2]: 95.1% | growth [3]: 105% | growth [4]: 63.7% | growth [5]: 96.4% | growth [6]: 85% | growth [7]: 99.9% | growth [8]: 96.3% | growth [9]: 91.6% | growth [10]: 93.3%

COc1ccc(C2=NN3C(C2)c2cc(Br)ccc2OC3c2ccncc2)cc1 (stereo not given)
growth [1]: 96.4% | growth [2]: 74.8% | growth [3]: 94% | growth [4]: 85% | growth [5]: 95.4% | growth [6]: 66.2% | growth [7]: 86.5% | growth [8]: 86.2% | growth [9]: 86.2% | growth [10]: 86.8%

CC(Cc1cccc2ccccc12)C(N)=O (stereo not given)
growth [1]: 110% | growth [2]: 104% | growth [3]: 111% | growth [4]: 100% | growth [5]: 113% | growth [6]: 106% | growth [7]: 100% | growth [8]: 96.6% | growth [9]: 104% | growth [10]: 108%

N#CC1=C(N)Oc2c(ccc3ccccc23)C1c1cc2ccccc2n2nnnc12 (stereo not given)
growth [1]: 19.5% | growth [2]: 4.13% (active) | growth [3]: 53.4% | growth [4]: 32.9% | growth [5]: 11.4% | growth [6]: 26.3% | growth [7]: 10.7% | growth [8]: -8.31% (active) | growth [9]: 47.4% | growth [10]: 12.7%

NC(=O)[C@@H]1Cc2ccccc2CN1C(=O)c1ccc2c(c1)Cc1ccccc1-2
growth [1]: 86% | growth [2]: 58.9% | growth [3]: 87.3% | growth [4]: 98.4% | growth [5]: 91.9% | growth [6]: 87.3% | growth [7]: 79.8% | growth [8]: 97.6% | growth [9]: 94.9% | growth [10]: 87.4%

COC12C=C/C(=C(/C(=O)OCc3ccccn3)C(=O)CCCCCCCCC3(OC)C=C/C(=C(/C(=O)OCc4ccccn4)C(=O)CCCCCCCC1)O3)O2
growth [1]: -24.5% (active) | growth [2]: -0.106% (active) | growth [3]: -60.1% (active) | growth [4]: 7.85% (active) | growth [5]: -82.5% (active) | growth [6]: -8.87% (active) | growth [7]: -25.7% (active) | growth [8]: -28.3% (active) | growth [9]: 11% | growth [10]: -23.3% (active)

COc1ccc(NC(=O)c2sc3nc(C)c(C(=O)c4ccccc4)cc3c2N)cc1
growth [1]: 116% | growth [2]: 94.2% | growth [3]: 102% | growth [4]: 98.6% | growth [5]: 87.8% | growth [6]: 104% | growth [7]: 103% | growth [8]: 102% | growth [9]: 96.9% | growth [10]: 106%

O=C1N/C(=N/N=C(c2ccccc2)c2ccccc2)S/C1=C\c1ccc(Br)cc1
growth [1]: 107% | growth [2]: 89.6% | growth [3]: 97.7% | growth [4]: 94.6% | growth [5]: 107% | growth [6]: 99.3% | growth [7]: 96.1% | growth [8]: 110% | growth [9]: 83.5% | growth [10]: 91.8%

CC(=O)Oc1ccccc1C(=O)N(Cc1ccc2c(Cl)cc(Cl)c(O)c2n1)c1ccccc1
growth [1]: 50.1% | growth [2]: 22.5% | growth [3]: 69.3% | growth [4]: 68.8% | growth [5]: 60.7% | growth [6]: 39.8% | growth [7]: 33.2% | growth [8]: 59% | growth [9]: 78.6% | growth [10]: 51%

O=c1c2cccc3c(N4CCOCC4)ccc(c32)c2nc3ccccc3n12
growth [1]: 109% | growth [2]: 80% | growth [3]: 97.7% | growth [4]: 82% | growth [5]: 131% | growth [6]: 109% | growth [7]: 86.3% | growth [8]: 90.5% | growth [9]: 96.2% | growth [10]: 104%

C=C(C)[C@@H]1CC[C@]2(COCCCNCCCN)CC[C@]3(C)[C@H](CC[C@@H]4[C@@]5(C)CC[C@H](OCCCN)C(C)(C)[C@@H]5CC[C@]43C)[C@@H]12
growth [1]: -49.5% (active) | growth [2]: -40% (active) | growth [3]: -88.1% (active) | growth [4]: -85.6% (active) | growth [5]: 28.8% | growth [6]: -35% (active) | growth [7]: 102% | growth [8]: -95.7% (active) | growth [9]: 13.8% | growth [10]: -83% (active)

O=C1CC2C=CCN2C=C1NC(=O)c1ccccc1 (stereo not given)
growth [1]: 103% | growth [2]: 92.7% | growth [3]: 93.9% | growth [4]: 112% | growth [5]: 105% | growth [6]: 98.7% | growth [7]: 98% | growth [8]: 107% | growth [9]: 99.8% | growth [10]: 98.8%

Oc1ccc(Cc2ccc(O)c3ncccc23)c2cccnc12
growth [1]: 23.5% | growth [2]: 9.66% (active) | growth [3]: -14.1% (active) | growth [4]: 5.46% (active) | growth [5]: 9.57% (active) | growth [6]: 27.5% | growth [7]: -20.5% (active) | growth [8]: 14.1% | growth [9]: -8.29% (active) | growth [10]: 17%

O=C(COc1ccc(/C=C2\Oc3ccccc3C2=O)cc1)Nc1nccs1
growth [1]: 109% | growth [2]: 70.1% | growth [3]: 98.1% | growth [4]: 76.6% | growth [5]: 95.5% | growth [6]: 75.1% | growth [7]: 116% | growth [8]: 99.9% | growth [9]: 113% | growth [10]: 105%

CCCCCCCCOC(=O)c1c(C)[nH]c(/C=C2\N=C(c3ccc[nH]3)C=C2OC)c1C
growth [1]: 23.3% | growth [2]: 10.8% | growth [3]: -42.9% (active) | growth [4]: -5.15% (active) | growth [5]: -19.9% (active) | growth [6]: 24% | growth [7]: -34.7% (active) | growth [8]: 3.4% (active) | growth [9]: -15.2% (active) | growth [10]: -56.1% (active)

Nc1ccc(Cl)c2c(=O)c3ccccc3[nH]c12
growth [1]: 94.1% | growth [2]: 83.5% | growth [3]: 109% | growth [4]: 91.5% | growth [5]: 80.4% | growth [6]: 92.9% | growth [7]: 76.4% | growth [8]: 83.5% | growth [9]: 74.7% | growth [10]: 91.1%
